Data reported in PubChem BioAssay (NCATS).
Results filed as inconclusive are left out. The source made the active and inactive calls. The call rests on the fitted dose curve; in most records, active means well fitted curve in the direction sought with a large enough effect; inconclusive means small, poorly fitted or top-dose-only effect, or another doubt; inactive means no such curve, though single readings can be large; an effect the other way counts as inactive or inconclusive.

How the values were obtained:
[1] = Cellular Toxicity (caspase-3) NIH 3T3 (AID 666);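 further: caspase signal read after 16 h compound exposure; 0% = DMSO basal and 100% = 100 µM tamoxifen stimulation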
In short: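 Concentration-response qHTS in NIH 3T3 mouse fibroblasts scores caspase-3/7 activation as rising luminescence after 16 hr compound exposure. Signals are scaled between DMSO-only and 100 uM tamoxifen.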

[2] = Cellular Toxicity (caspase-3) Renal Proximal Tubule (AID 667); conditions: renal proximal tubule cells; at 91.7 µM (top of the series), primary cells freshly taken from rat, solvent-only wells 0%, staurosporine 100% unless noted;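 further: cells exposed to compound for 16 hours at 37 °C before detection; 0% = DMSO basal and 100% = 10 µM staurosporine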
In short: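 Freshly isolated primary rat kidney proximal tubule cells, 1000/well, treated 16 hr at 37 °C, then Caspase-Glo 3/7 luminescence after 1 hr. Normalized to DMSO and 10 uM staurosporine; AC50 from Hill fit.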

[3] = biological target: Cytochrome P450 3A4 (Homo sapiens) (UniProt P08684); assay: qHTS Assay for Activators of Cytochrome P450 3A4 (AID 885); further: nearly all actives have a fitted effect of over 65% in size
Chain of Cytochrome P450 3A4 (Homo sapiens) (P08684 whole entry, looked up): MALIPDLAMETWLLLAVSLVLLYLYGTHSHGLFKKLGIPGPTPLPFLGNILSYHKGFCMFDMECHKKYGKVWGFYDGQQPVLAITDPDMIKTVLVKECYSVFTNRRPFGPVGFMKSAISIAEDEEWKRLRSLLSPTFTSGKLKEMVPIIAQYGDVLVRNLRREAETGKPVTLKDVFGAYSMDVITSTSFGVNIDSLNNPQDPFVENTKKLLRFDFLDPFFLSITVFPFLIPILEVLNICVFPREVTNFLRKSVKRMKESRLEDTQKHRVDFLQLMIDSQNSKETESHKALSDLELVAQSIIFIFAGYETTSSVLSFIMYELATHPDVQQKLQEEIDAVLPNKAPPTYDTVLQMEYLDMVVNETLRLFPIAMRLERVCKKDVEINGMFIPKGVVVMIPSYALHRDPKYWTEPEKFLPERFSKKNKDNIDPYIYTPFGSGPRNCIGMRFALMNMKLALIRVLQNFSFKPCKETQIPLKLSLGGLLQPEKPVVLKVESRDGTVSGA
In short: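 20nM CYP3A4 + 25uM Luciferin-PPXE (=KM), 200mM KPO4; cpd 10 min RT; NADPH regen, 60 min RT; stop w/ detection buffer, 20 min; luminescence. Normalized to 57 uM ketoconazole.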

[4] = Cell Viability - LYMP2-001 (AID 921);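 further: 0% = DMSO only and full inhibition = tetraoctylammonium bromide control wells; nearly all actives have a fitted effect of over 70% in size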
In short: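 Human lymphoblastoid LYMP2-001 cells, 2500 per well, in complete medium, treated 24 h at 37 C. Viability from cellular ATP by CellTiter-Glo luminescence; AC50 from Hill-equation fits of qHTS concentration-response.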

[5] = MultiTox-Fluor Cytotoxicity Assay - LYMP1-001 - Dead Cells (AID 946);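 further: cells exposed to compound for 16 h; 0% = DMSO and 100% = tetraoctylammonium bromide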
In short: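 AC50 from Hill fit of concentration-response; data normalized to DMSO (basal) and 15 uM tetraoctylammonium bromide (100%). LYMP1-001 lymphoblastoid cells, 2500/well, 16 hr compound at 37 C; dead-cell protease fluorescence, Ex/Em 485/520.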

[6] = MultiTox-Fluor Cytotoxicity Assay - LYMP1-001 - Live Cells (AID 947);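 further: 0% = DMSO only and full inhibition = tetraoctylammonium bromide control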
[7] = Cell Viability - LYMP1-002 - Assay at 16 hr (AID 948);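 further: 0% = DMSO alone and full effect = 92 µM tetraoctylammonium bromide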
In short: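 LYMP1-002 human lymphoblastoid cells, 2500/well, were treated with compounds for 16 hr at 37 C in complete medium. Viability was read as intracellular ATP by CellTiter-Glo luminescence, and AC50 was derived from a Hill fit to concentration-response data.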

[8] = MultiTox-Fluor Cytotoxicity Assay - LYMP1-002 - Live Cells (AID 955);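 further: cells exposed to compound for 16 hours; on the % scale 0 is the no-effect control and ±100 the full control effect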
In short: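 Cytotoxicity in the human lymphoblastoid line LYMP1-002 is measured as loss of live-cell protease activity after 16 h treatment in complete culture medium. AC50 is derived from Hill-equation fits of qHTS concentration-response data.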

[9] = MultiTox-Fluor Cytotoxicity Assay - LYMP1-002 - Dead Cells (AID 960);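 further: cells exposed to compound for 16 h at 37 °C; 0% = DMSO and 100% = tetraoctylammonium bromide; nearly all actives have a fitted effect of over 60% in size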
In short: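 Acute cytotoxicity in a human lymphoblastoid line is scored as rising dead-cell protease signal after 16 hr exposure at 37 C, measured fluorometrically (485/520).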

[10] = MultiTox-Fluor Cytotoxicity Assay - LYMP1-003 - Dead Cells (AID 961);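 further: cells exposed to compound for 16 h at 37 °C; 0% = DMSO and 100% = tetraoctylammonium bromide; nearly all actives have a fitted effect of over 70% in size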
In short: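 Human lymphoblastoid LYMP1-003 cells (2500/well) were treated with compounds for 16 hr at 37 C in complete medium. Dead-cell protease release was read by bis-AAF-R110 fluorescence (Ex/Em 485/520). AC50 came from Hill fits, normalized to DMSO and 15 uM tetraoctylammonium bromide.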

[11] = MultiTox-Fluor Cytotoxicity Assay - LYMP1-003 - Live Cells (AID 962);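 further: cells exposed to compound for 16 hours at 37 °C; 0% = DMSO only and full loss = 92 µM tetraoctylammonium bromide; cytotoxic hits lower the live-cell protease signal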
In short: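 Cells plated at 2500 per well and incubated 5 hr; compounds added and incubated 16 hr at 37 C; MultiTox-Fluor reagent added for 60 min at room temperature; fluorescence of liberated AFC measured at 405/510 nm.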

[12] = Cell Viability - LYMP1-003 - Assay at 24 hr (AID 963);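 further: plate controls were DMSO only for no effect and tetraoctylammonium bromide positive control for full effect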
In short: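 Acute toxicity in LYMP1-003 lymphoblastoid cells: 24 hr compound treatment at 37 C, ATP measured with CellTiter-Glo after 30 min at room temperature. AC50 derived by fitting the Hill equation to qHTS titrations.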

[13] = Cell Viability - LYMP2-003 (AID 965);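 further: cells exposed to compounds for 24 h before reading; 0% = DMSO only and full effect = 92 µM tetraoctylammonium bromide; nearly all actives have a fitted effect of over 50% in size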
In short: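 Human lymphoblastoid LYMP2-003 cells, 2500/well, exposed to compounds for 24 h at 37 C in complete medium. Viability read as intracellular ATP by CellTiter-Glo luminescence; AC50 from Hill-equation fits of qHTS concentration-response data.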

[14] = Cell Viability - LYMP2-004 (AID 966);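 further: plate controls were DMSO only for no effect and tetraoctylammonium bromide control for full effect; nearly all actives have a fitted effect of over 65% in size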
In short: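 Acute toxicity is scored as a concentration-dependent drop in intracellular ATP, quantified by luciferase luminescence, in human lymphoblastoid cells exposed to compound for 24 hr. AC50 derives from Hill-equation modelling.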

[15] = Cell Viability - LYMP2-011 (AID 969);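 further: 0% = DMSO only and full inhibition = 92 µM tetraoctylammonium bromide; nearly all actives have a fitted effect of over 60% in size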
In short: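 Acute toxicity is scored as a concentration-dependent drop in intracellular ATP of a human lymphoblastoid line after 24 hr treatment. Values are AC50s modeled with the Hill equation.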

[16] = Cell Viability - LYMP2-013 (AID 970);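 further: 0% = DMSO only and full inhibition = tetraoctylammonium bromide control; nearly all actives have a fitted effect of over 55% in size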
In short: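 Acute toxicity was measured in human lymphoblastoid cells (2500/well) exposed to compound titrations for 24 hr, with ATP luminescence (CellTiter-Glo) as read-out and AC50 fitted by Hill equation.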

[17] = Cell Viability - LYMP2-015 (AID 971);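 further: 0% = DMSO only and full effect = 92 µM tetraoctylammonium bromide; nearly all actives have a fitted effect of over 55% in size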
In short: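 Acute toxicity was scored as a concentration-dependent drop in intracellular ATP in lymphoblastoid cells after 24 hr compound exposure in complete medium. Detection used CellTiter-Glo luciferase luminescence.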

[18] = Cell Viability - LYMP2-017 (AID 972); further: on the % scale 0 is the no-effect control and ±100 the full control effect; nearly all actives have a fitted effect of over 55% in size
In short: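 Steps: plate 2500 lymphoblastoid cells per well; incubate 5 hr at 37 C; add compound across a concentration series and incubate 24 hr at 37 C; add CellTiter-Glo and read luminescence after 30 min at room temperature; fit Hill curves for AC50.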

[19] = Cell Viability - LYMP2-019 (AID 973);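 further: 0% = DMSO alone and full effect = 92 µM tetraoctylammonium bromide; nearly all actives have a fitted effect of over 55% in size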
In short: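 Cells plated at 2500/well and allowed 5 hr at 37 C before compound addition. After 24 hr incubation, CellTiter-Glo reagent was added, plates sat 30 min at room temperature, and luminescence was recorded.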

[20] = Cell Viability - LYMP2-021 (AID 974)
In short: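 Concentration-response cytotoxicity in a human lymphoblastoid line: 24 hr treatment at 37 C in complete culture medium, tetraoctylammonium bromide as positive control, luminescent ATP quantitation as viability measure.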

[21] = Cell Viability - LYMP2-023 (AID 975)
In short: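 Concentration-dependent drop in intracellular ATP measures acute cytotoxicity in a human lymphoblastoid line treated for 24 hours in complete culture medium. AC50 values are taken from Hill-equation fits of qHTS data.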

[22] = Cell Viability - LYMP2-025 (AID 976);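 further: plate controls were DMSO only for no effect and tetraoctylammonium bromide control for full effect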
In short: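 In qHTS format, LYMP2-025 lymphoblastoid cells in complete culture medium received compound for 24 hr; ATP-based CellTiter-Glo signal gave viability, with AC50 derived by Hill equation.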

[23] = Cell Viability - LYMP2-002 (AID 977);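 further: compound exposure lasted 24 h at 37 °C; plate controls were DMSO only for no effect and 92 µM tetraoctylammonium bromide for full effect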
In short: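 Cytotoxicity is scored as concentration-dependent loss of cellular ATP in a human lymphoblastoid line after 24 hr compound treatment at 37 C. AC50 is obtained by modelling concentration-response data with the Hill equation.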

[24] = Cell Viability - LYMP2-006 (AID 978); further: on the % scale 0 is the no-effect control and ±100 the full control effect; nearly all actives have a fitted effect of over 60% in size
In short: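 Human lymphoblastoid cells (LYMP2-006), 2500/well in complete medium, were treated with compound for 24 hr at 37 C. Cellular ATP was read by CellTiter-Glo luminescence after 30 min, and AC50 values came from Hill-equation fits of concentration-response data.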

COC1=CC(=O)OC(CCc2ccccc2)C1 (centres undefined)
inactive: outcome [1] | caspase-3 activation [2] 1.48% | Potency [3] | Potency [4] | Potency [5] | Potency [6] | Potency [7] | outcome [8] | Potency [9] | Potency [10] | Potency [11] | Potency [12] | Potency [13] | Potency [14] | Potency [15] | Potency [16] | Potency [17] | Potency [18] | Potency [19] | Potency [20] | Potency [21] | Potency [22] | Potency [23] | Potency [24]
